Assay results taken from PubChem BioAssay (NCATS).
Where “and” joins values, the source holds several entries; their conditions need not be identical. Identical values can stand only once. Results filed as inconclusive are left out. More than one record can exist for a structure, and the calls need not agree. Calls of active or inactive are those of the source. The call rests on the fitted dose curve; in most records, active means well fitted inhibition curve with a large enough effect; inconclusive means small, poorly fitted or top-dose-only effect; inactive means flat fitted curve, though single readings scatter.

Key:
[1] = test system: CRL-7250; test: Cytotoxic Profiling of Annotated Libraries Using Quantitative High-Throughput Screening (AID 1296008); conditions: Five cell lines viability, CellTiter-Glo ATP luminescence, 48-72 h; max response: hits give low values; further: potency means the concentration at half of the fitted maximal effect; on max response: on the % scale 0 is the no-effect control and ±100 the full control effect
Procedure, shortened: (§1)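 Compounds were pin-transferred onto cells and incubated 48 or 72 hr at 37 degree Celsius, 95% humidity. CellTiter-Glo was added, plates sat 10 min at room temperature, then ATP-coupled luminescence was imaged as the viability read-out.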

[2] = test system: HaCat; test: as above; conditions: Five cell lines viability, CellTiter-Glo ATP luminescence, 48-72 h; max response: hits give low values
Procedure, shortened: as §1

[3] = test system: KB-3-1; test: as above; conditions: Five cell lines viability, CellTiter-Glo ATP luminescence, 48-72 h; max response: hits give low values
Procedure, shortened: as §1

[4] = test system: NIH3T3; test: as above; conditions: Five cell lines viability, CellTiter-Glo ATP luminescence, 48-72 h; max response: hits give low values
Procedure, shortened: as §1

[5] = test system: HACAT; test: qHTS assay to identify novel small-molecules to repurpose for Merkel cell carcinoma treatment (AID 1296009); conditions: MCC and control cell lines, CellTiter-Glo viability, 72 h; at 44.8 µM (top of the series) unless noted
Procedure, shortened: (§2)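 qHTS format: cells treated with library compounds in DMSO across 8 (NPC) or 11 (MIPE) concentrations. Readout after 72 hr at 37 degree celsius was CellTiter-Glo luminescence.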

[6] = test system: MCC-13; test: as above; conditions: MCC and control cell lines, CellTiter-Glo viability, 72 h; series mostly up to 46 µM
Procedure, shortened: as §2

[7] = test system: MCC-26; test: as above; conditions: MCC and control cell lines, CellTiter-Glo viability, 72 h; series mostly up to 46 µM
Procedure, shortened: as §2

[8] = test system: HEK293T; test: as above; conditions: MCC and control cell lines, CellTiter-Glo viability, 72 h; at 44.8 µM (top of the series) unless noted
Procedure, shortened: as §2

[9] = test system: W2; test: qHTS profiling for inhibitors of Plasmodium falciparum proliferation (AID 504749);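 further: 0% = DMSO vehicle and full inhibition = artemisinin control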; conditions: P. falciparum in erythrocytes, SYBR Green DNA, 72 h; series mostly up to 28.7 µM
Procedure, shortened: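 Parasite proliferation within erythrocytes, 72 h exposure. Endpoint: SYBR Green I fluorescence after overnight lysis at room temperature. Controls: 0.29 uM artemisinin, DMSO.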
Further: nearly all actives have a fitted effect of over 60% in size.

CC[C@]1(O)C[C@H]2CN(CCC3=c4ccccc4=N[C]3[C@@](C(=O)OC)(c3cc4c(cc3OC)N(C)[C@H]3[C@@](O)(C(N)=O)[C@H](O)[C@]5(CC)C=CCN6CC[C@]43[C@@H]65)C2)C1
active: Potency [1] 93.5 nM | Potency [3] 0.0059 µM
inactive: max response [2] -10.4%

CO[C@@H]1C(N(C)C(=O)c2ccccc2)C[C@H]2O[C@]1(C)n1c3ccccc3c3c4c(c5c6ccccc6n2c5c31)C(=O)NC4=O (stereo partly drawn)
active: Potency [1] 6620 nM | Potency [2] 9.35 µM | Potency [3] 10.5 µM

CCCCC[C@H](O)C=C[C@H]1[C@H](O)CC(=O)[C@H]1CC=CCCCC(=O)O
inactive: max response [1] 2.95% | outcome [2] | outcome [3] | max response [4] -18.8% | outcome [5] | Potency [6] | Potency [7]

CCN1CCC(n2cc(CNc3cc(Cl)c4ncc(C#N)c(Nc5ccc(F)c(Cl)c5)c4c3)nn2)CC1
inactive: max response [1] -1.92% and -4.77% | max response [2] -29.2% and -4.6% | max response [4] 2.53% | outcome [4] | Potency [6] | Potency [7]
active: Potency [3] 18.4 µM

CCOC(=O)c1c(CSc2ccccc2)n(C)c2cc(Br)c(O)c(CN(C)C)c12
inactive: outcome [1] | outcome [2] | max response [3] -17.1% | max response [4] -4.48% | outcome [5] | Potency [6] | Potency [7]

Cc1ccc(C2=Nc3ccc(Cl)cc3OC2)cc1
inactive: outcome [1] | outcome [2] | max response [3] 5.39% | max response [4] -2.62% | outcome [5] | Potency [6] | Potency [7]

C[C@@]1(c2cc(-c3cncnc3)c(F)cc2F)CCSC(N)=N1
inactive: max response [1] 3.38% and -17.5% | max response [2] -8.12% and -24.8% | max response [3] -3.27% | outcome [3] | max response [4] -1.07% | outcome [4] | Potency [6] | Potency [7]

Clc1ccc(C2(c3ccc(-c4cn[nH]c4)cc3)CCNCC2)cc1
active: Potency [1] 3.72 µM and 7.31 µM | Potency [2] 13 µM | Potency [3] 16.6 µM and 16.4 µM
inactive: outcome [2] | outcome [5] | Potency [7]

O=[N+]([O-])c1ccc(Nc2ccccc2-c2ccccc2)c2nonc12
inactive: max response [1] -7.85% | outcome [2] | max response [3] -18.3% | max response [4] -25.2% | outcome [5] | Potency [6] | Potency [7]

O=c1cc(-c2ccc(O)c(O)c2)oc2cc(O)cc(O)c12
inactive: max response [1] 4.28% | outcome [2] | outcome [3] | max response [4] 3.33% | outcome [5] | outcome [8] | Potency [6] | Potency [7]

O=C(CC12CC3CC(CC(C3)C1)C2)Nc1cccc2nc(NCCNCCO)ccc12
inactive: max response [1] -13.8% and 3.99% | outcome [2] | max response [3] -12.7% | outcome [4] | outcome [5] | Potency [6] | Potency [7]

CCCCCCOC(=O)N=C(N)c1ccc(NCc2nc3cc(C(=O)N(CCC(=O)OCC)c4ccccn4)ccc3n2C)cc1
inactive: max response [1] -14.3% | outcome [2] | max response [3] 5.67% | max response [4] 3.96% | outcome [5] | Potency [6] | Potency [7]

N#CC(c1ccnc(NCCc2cccnc2)n1)c1nc2ccccc2s1 (stereo not drawn)
inactive: max response [1] -3.29% | outcome [2] | max response [3] 8.21% | max response [4] -3.33% | outcome [5] | Potency [6] | Potency [7]

CN(C)CCOc1ccc(-c2nc(-c3ccc4c(c3)CCC4=NO)c(-c3ccncc3)[nH]2)cc1
inactive: outcome [1] | outcome [2] | max response [3] 2.27% | max response [4] 1.65% | outcome [5] | Potency [6] | Potency [7]

COc1cc(Nc2nc3ccccc3nc2NS(=O)(=O)c2ccc(NC(=O)c3ccc(C)c(OC)c3)cc2)cc(OC)c1
inactive: max response [1] -27.1% and -5.83% | max response [2] -23.6% and -15% | max response [3] 6.27% | outcome [3] | max response [4] -5.22% | outcome [4] | outcome [8] | Potency [6] | Potency [7]

COc1ccc2c(c1)c(C1=C(c3c[nH]c4ccccc34)C(=O)NC1=O)cn2CCCN(C)C
inactive: outcome [1] | outcome [2] | max response [3] -14.8% | max response [4] 4.3% | outcome [5] | Potency [6] | Potency [7]

COc1nccc(-c2c(-c3ccc(F)cc3)ncn2C2CCC(O)CC2)n1 (stereo not drawn)
inactive: max response [1] 2.19% and -0.385% | max response [2] -10.4% | outcome [2] | outcome [3] | max response [4] -1.87% | outcome [5] | outcome [8] | Potency [6] | Potency [7]

CN(C)c1ccc(-c2nc3ncc(Cl)c(N4CCN(CC(=O)Nc5nccs5)CC4)c3[nH]2)cc1
active: Potency [3] 2 µM
inactive: max response [1] -24% | outcome [2] | outcome [3] | outcome [5] inactive [at 17.4 µM] | Potency [6] | Potency [7]

CCC[C@H](N[C@@H](C)C(=O)N1[C@@H]2CCCC[C@H]2C[C@H]1C(=O)O)C(=O)OCC
inactive: max response [1] 2.7% | outcome [2] | max response [3] -1.21% | max response [4] -10.8% | outcome [5] | Potency [6] | Potency [7]

CCCCN(CCCC)CC(O)c1cc(Cl)cc2c1-c1ccc(Cl)cc1C2=Cc1ccc(Cl)cc1 (stereo not drawn)
inactive: max response [1] -1.5% | outcome [2] | max response [3] 3.8% | outcome [4] | outcome [5] | Potency [6] | Potency [7]

CCCCC(C=O)NC(=O)C(CC(C)C)NC(=O)OCc1ccccc1 (stereo not drawn)
inactive: max response [1] -8.38% | outcome [2] | max response [3] -12% | max response [4] -21.8% | outcome [5] | Potency [6] | Potency [7]

CS(=O)(=O)c1ccc(C2=C(c3ccccc3)C(=O)OC2)cc1
inactive: Potency [9] | max response [1] 3.58% and 2.56% | max response [2] -5.92% | outcome [2] | max response [3] 20.7% and -2.3% and -12.9% | max response [4] -4.55% | outcome [4] | outcome [5] | outcome [8] | Potency [6] | Potency [7]

CN(C)c1ccccc1CN1CCCN(Cc2ccccc2N(C)C)C1c1ccncc1
inactive: outcome [1] | outcome [2] | outcome [3] | max response [4] -1.17% | outcome [5] | Potency [6] | Potency [7]

Cc1ccc(S(=O)(=O)OCC(=O)Nc2ccc(C(=O)O)c(O)c2)cc1
inactive: max response [1] -2.75% | outcome [2] | outcome [3] | max response [4] -0.735% | outcome [5] | Potency [6] | Potency [7]

C[C@@H](NC(=O)c1ncnc(N)c1Cl)c1ncc(C(=O)Nc2cc(C(F)(F)F)c(Cl)cn2)s1
inactive: max response [1] -9.83% | outcome [2] | outcome [3] | max response [4] -5.83% and 1.58% | outcome [5] | Potency [6] | Potency [7]

C[C@@H]1CCO[C@H]2Cn3cc(C(=O)NCc4ccc(F)cc4F)c(=O)c(O)c3C(=O)N12
active: Potency [4] 20.6 µM
inactive: outcome [1] | outcome [2] | max response [3] -10.6% and -26.2% | max response [4] -1.73% | outcome [5] | Potency [6] | Potency [7]

COc1ccc(Cn2ccc3ccc(C(=O)NO)cc32)cc1
inactive: max response [1] -16.1% and -2.36% | max response [2] -11.8% | outcome [2] | max response [3] 8.71% | outcome [3] | outcome [5] | Potency [6] | Potency [7]

Cc1nc2c([nH]1)CCN(C(=O)c1ccc(NC(=O)c3ccccc3-c3ccccc3)cc1)c1ccccc1-2
inactive: max response [1] 1.7% and 3.01% | max response [2] -0.498% | outcome [2] | max response [3] 0.364% and -8.3% | max response [4] 4.2% | outcome [4] | outcome [5] | Potency [6] | Potency [7]

CNC(=O)c1ccc2c(C(=Nc3cccc(CN(C)C)c3)c3ccccc3)c(O)[nH]c2c1
active: Potency [4] 16.6 µM and 8.2 µM
inactive: max response [1] -0.775% and -15% | max response [2] 0.629% | outcome [2] | outcome [3] | outcome [5] | Potency [6] | Potency [7]

C[C@H](c1ccc(F)cc1CCCC(=O)O)N(c1cc(F)ccc1F)S(=O)(=O)c1ccc(Cl)cc1
inactive: max response [1] -0.7% and -8.45% | outcome [2] | max response [3] -5.45% and 4.45% | max response [4] -19.7% and 4.43% | outcome [5] | outcome [8] | Potency [6] | Potency [7]

CC(C)(CO)[C@@H](O)C(=O)NCCC(=O)O
inactive: max response [1] 0.71% | outcome [2] | max response [3] 1.6% and 8.68% | max response [4] -2.4% | outcome [5] | outcome [8] | Potency [6] | Potency [7]

N#CC(=C1Nc2ccccc2S1)c1ccnc(OCc2ccc(CN3CCOCC3)cc2)n1
inactive: max response [1] 4.11% | outcome [2] inactive; activator | max response [3] -1.84% | max response [4] -8.13% | outcome [5] inactive; activator | Potency [6] | Potency [7]

O=C(CO)N1CCC(c2[nH]nc(-c3ccc(Cl)cc3)c2-c2ccncn2)CC1
inactive: max response [1] 0.635% and -7.11% | max response [2] -4.95% | max response [3] 6.51% | outcome [3] | Potency [6] | Potency [7]
